Compounds without any hit were thinned out: in the full panel of roughly 83,000, 20% have a hit.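 Plates (96-well) were seeded with cells, treated with compound at one concentration, and incubated for 48 hours before percent growth was determined.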 A number with no mark means an inactive call. The source made the active and inactive calls. How the source made its calls: active means growth percent below 10; inactive means the rest.
How the values were obtained:
Experiment in all cases: NCI-60 one-dose screen, 48 h (100 = growth as untreated, 0 = no growth, -100 = all killed)
[1] = system: DU-145 prostate; settings: 10 µM unless noted
[2] = system: K-562 leukemia; settings: 10 µM unless noted
[3] = system: MALME-3M melanoma; settings: 10 µM unless noted
[4] = system: RXF 393 renal; settings: 10 µM unless noted
[5] = system: SF-268 CNS; settings: 10 µM unless noted
[6] = system: SF-295 CNS; settings: 10 µM unless noted
[7] = system: SF-539 CNS; settings: 10 µM unless noted
[8] = system: UACC-257 melanoma; settings: 10 µM unless noted
[9] = system: M14 melanoma; settings: 10 µM unless noted
[10] = system: HCT-15 colon; settings: 10 µM unless noted
[11] = system: HT29 colon; settings: 10 µM unless noted
[12] = system: SNB-75 CNS; settings: 10 µM unless noted
[13] = system: SNB-19 CNS; settings: 10 µM unless noted
[14] = system: U251 CNS; settings: 10 µM unless noted
[15] = system: PC-3 prostate; settings: 10 µM unless noted
[16] = system: SK-MEL-5 melanoma; settings: 10 µM unless noted
[17] = system: UACC-62 melanoma; settings: 10 µM unless noted
[18] = system: SK-MEL-28 melanoma; settings: 10 µM unless noted
[19] = system: MDA-MB-231 breast; settings: 10 µM unless noted
[20] = system: LOX IMVI melanoma; settings: 10 µM

SMILES	growth [1]	growth [2]	growth [3]	growth [4]	growth [5]	growth [6]	growth [7]	growth [8]	growth [9]	growth [10]	growth [11]	growth [12]	growth [13]	growth [14]	growth [15]	growth [16]	growth [17]	growth [18]	growth [19]	growth [20]
C(=C\c1cc(/C=C/c2ccccc2)c2ccccc2n1)/c1ccccc1	101%	43.2%	90.5%	111%	102%	109%	74.3%	98.5%	51.4%	29.2%	86%	115%	97.7%	62.3%	78.2%	81.7%	93.4%	114%		
COc1cc(CNC(=O)/C=C/c2ccc3c(c2)OCO3)ccc1OCc1cn(-c2cccc(C(F)(F)F)c2)nn1	30%	24.7%	-11.9% (active)	-28.9% (active)	39%	-20.7% (active)	-81.2% (active)	18.1%	4.8% (active)	38.2%	17.6%		33.1%	-32.9% (active)	0.703% (active)	33.2%	-29.2% (active)	5.76% (active)		
COc1ccc2cc([C@H](C)C(=O)N/N=C/c3ccc(Br)cc3)ccc2c1	108%	100%	95.3%	100%	99.5%	98.8%	102%	110%	102%	101%	106%		98.8%	100%	106%	99.9%	95.6%	108%		
CC(=O)Nc1ccc(-c2cn(-c3cccc(C(=O)Nc4ccc(N5CCN(C)CC5)cc4)c3)nn2)cn1	83.4%	31.5%	72%	97%	88.7%	58.6%	68.6%	100%	87%	91.5%	6.82% (active)		49.4%	50.8%	72.2%	87.8%	114%	101%		
COc1cc(-c2cc(-c3cccc(OCC(=O)O)c3)[nH]c(=O)c2C#N)cc(OC)c1OC	111%	89.8%	95.9%	100%	110%	97.6%	93%	105%	97.6%	100%	112%		92.3%	113%	97.6%	99.7%		102%		
C=C1CC[C@@H]2[C@]3(C)COC(c4cn[nH]c4-c4ccc(C)cc4)O[C@@H]3CC[C@@]2(C)[C@@H]1C/C=C1/C(=O)OCC1O (stereo partly specified)	37.2%	2.59% (active)	-52.6% (active)	-31.7% (active)	54.2%	49.5%	-88.1% (active)	-0.178% (active)	-42.2% (active)	-72.9% (active)	-6.69% (active)		37.7%	-63.3% (active)	37.6%	-63.9% (active)		6.8% (active)		
NS(=O)(=O)c1ccc(-n2cc(-c3cccc(NC(=O)c4cc(Cl)cc(Cl)c4)c3)nn2)cc1	74.6%		77.6%	87.9%	43.1%	75.6%	70.1%	83.2%	52.4%	94.7%	32.1%	86.2%	68.6%	-45.9% (active)	69.7%		69.6%	45.3%	54.1%	2.52% (active)
CSc1ccccc1NC(=O)c1ccc2nnn(/C(C#N)=C/c3ccccn3)c2c1	-97.9% (active)	1.03% (active)	-94.7% (active)	-98.8% (active)	6.52% (active)	2.24% (active)	-100% (active)	-89.8% (active)	-93.6% (active)	-79.9% (active)	-92.1% (active)	67.9%	0.0552% (active)	-90.9% (active)	-71% (active)	-98.9% (active)		-99.2% (active)		
Cc1c(C(=O)NNC(=O)Nc2ccc(Cl)cc2)nnn1-c1ccc(Br)cc1	99.5%	92.2%	90.7%	90.5%	103%	98.8%	102%	99%	101%	97%	97.2%	90.2%	91.4%	104%	103%	99.4%		96.5%		
COc1cccc(-c2c(C#N)c(-c3ccc(Cl)cc3)nc3n[nH]c(-c4ccc(Cl)cc4)c23)c1	58.5%	5.73% (active)	59.7%	39.3%	65.9%	64.5%	38.1%	54.4%	36.8%	9.74% (active)	27.9%	56.3%	68.2%	48.5%	23.9%	30.9%	61.3%	73.6%		
Cc1ccc2c(N)c(C(=O)Nc3ccc(-c4ccccc4)cc3)sc2n1	88.4%	36.9%	65.5%	30.5%	101%	45.6%	67.7%	61%	73.2%	58.7%	84.3%		63.5%	85.2%	68.5%	20.3%	72.2%	85.1%		
COc1ccc(C(=O)/C=C/c2ccccc2Cl)cc1S(N)(=O)=O	117%		93.9%	124%	92.1%	89.2%	97.5%	120%	109%	92.9%	109%	107%	97.4%	109%	106%		92.9%	103%	91.9%	105%
COc1ccc(C(=O)/C=C/c2cc3c(cc2Br)OCO3)cc1S(N)(=O)=O	-0.788% (active)		23.8%	-58.2% (active)	18.1%	-22.8% (active)	-89.2% (active)	63.6%	-71.2% (active)	-40.4% (active)	0.446% (active)	2.3% (active)	6.32% (active)	-95.1% (active)	2.21% (active)			27.6%	23.7%	-85.5% (active)
O=C1C(=Nc2ccc(F)c(Cl)c2)c2cccc3cccc1c23	80.3%		49.8%	107%	68.6%	47.3%	26.8%	49%	63.2%	8.52% (active)	5.96% (active)	66.5%	71.2%	24.7%	77.9%		52.8%	57.9%	59.6%	46.9%
Nc1n[nH]c2cccc(C#Cc3cccc(NC(=O)c4cccc(Cl)c4)c3)c12	55.8%		46.4%	-14.7% (active)	41.1%	15.3%	8.74% (active)	48.5%	15.9%	20%	37.8%	35.7%		46.1%	20.5%		32.4%	42.5%	9.79% (active)	17.7%
COc1ccc(C(=O)/C=C/c2cccc3ccccc23)cc1S(N)(=O)=O	13.2%		30.1%	-59.4% (active)	14.4%	-61.7% (active)	-83.4% (active)	-42.6% (active)	-74% (active)	-65.3% (active)	-39.5% (active)	51.2%	10.5%	-93.9% (active)	12.8%		-58% (active)	-50.8% (active)	21.8%	-84.2% (active)
